Measured values published in PubChem BioAssay (NCATS).
The source made the active and inactive calls. The call rests on the fitted dose curve; in most records, active means well fitted inhibition curve with a large enough effect; inconclusive means small, poorly fitted or top-dose-only effect; inactive means flat fitted curve, though single readings scatter.

Biological target: Flap endonuclease 1 (Homo sapiens) (UniProt P39748)
Experiment: qHTS Validation Assay for the Inhibitors of Human Flap endonuclease 1 (FEN1) (AID 488816)
Settings: FEN1 nuclease activity, fluorogenic DNA substrate; series mostly up to 57.1 µM
Source text: The major human flap endonuclease FEN1 is an efficient structure-specific enzyme that recognizes and cleaves a 5'-unannealed DNA flap. It belongs to the RAD2 family nucleases, which are involved in DNA metabolism and are highly conserved in prokaryotes and eukaryotes. FEN1 is a key enzyme in DNA replication, repair and maintenance of genomic stability. 5'-flap removal by FEN1 is critical for Okazaki fragment processing during lagging strand DNA synthesis, long-patch base excision repair (LP BER), and regulating or facilitating recombination events. […] Deletion of the yeast FEN1 gene, i.e. rad27, results in an increased frequency of short DNA (3-32 bp) repeats, micro- and mini-satellite formation, trinucleotide repeat expansion, spontaneous recombination events, and a severe growth defect in association with cell cycle arrest in late S/G2 phase. […] Cells from fen1-/- blastocysts show increased apoptotic cell death after ionizing radiation treatment, and chicken cells lacking the fen1 gene are hypersensitive to DNA alkylating agents, e.g. methylmethane sulfonate (MMS) and N-methyl-N'-nitro-N-nitrosoguanidine (MNNG), as well as hydrogen peroxide.
FEN1 is found to be increased in many human cancers, including lung, brain cancer, gastric cancer, prostate cancer, pancreatic cancer and breast cancer. […] In particular, elevation of FEN1 in hormone refractory human prostate cancer cells correlates with resistant to various anticancer agents including ionizing radiation, doxorubicin, paclitaxel and vinblastine.
Three uL of reagents (buffer in column 3 and 4 as negative control and 10 nM FEN1 in columns 1, 2, and 5-48) were dispensed into 1,536-well black solid-bottomed plate. Compounds (23 nL) were transferred via Kalypsys pin tool equipped with 1536-pin array (10 nL slotted pins, V&P Scientific, San Diego, CA). The plates were then incubated for 15 min at room temperature, and 1 uL substrate (50 nM final concentration) were added to start the reaction read twice at 0 min read and 15 min on ViewLux reader. Throughout the screen, reagent bottle and all liquid lines were chilled and made light-tight to minimize reagent degradation. All screening operations were performed on a fully integrated robotic system (Kalypsys, San Diego, CA) containing one RX-130 and two RX-90 anthropomorphic robotic arms (Staubli, Duncan, SC). Library plates were screened starting from the lowest and proceeding to the highest concentration, and a "double-dipping" step of the highest concentration was required to access higher concentrations of compounds. Vehicle-only plates, with DMSO being pin-transferred to the entire column 5-48 compound area, were inserted uniformly at the beginning and the end of each library in order to monitor for and record any shifts in the background, which can be affected by reagent dispensers or loss in enzyme activity overtime. Screening data was corrected, normalized, and concentration-effect relationships were derived by using publicly-available curve fitting algorithms developed in-house (http://ncgc.nih.gov/pub/openhts). A four parameter Hill equation was fitted to the concentration-response data by minimizing the residual error between the modeled and observed responses.

Chain of Flap endonuclease 1 (Homo sapiens) (P39748 whole entry, looked up): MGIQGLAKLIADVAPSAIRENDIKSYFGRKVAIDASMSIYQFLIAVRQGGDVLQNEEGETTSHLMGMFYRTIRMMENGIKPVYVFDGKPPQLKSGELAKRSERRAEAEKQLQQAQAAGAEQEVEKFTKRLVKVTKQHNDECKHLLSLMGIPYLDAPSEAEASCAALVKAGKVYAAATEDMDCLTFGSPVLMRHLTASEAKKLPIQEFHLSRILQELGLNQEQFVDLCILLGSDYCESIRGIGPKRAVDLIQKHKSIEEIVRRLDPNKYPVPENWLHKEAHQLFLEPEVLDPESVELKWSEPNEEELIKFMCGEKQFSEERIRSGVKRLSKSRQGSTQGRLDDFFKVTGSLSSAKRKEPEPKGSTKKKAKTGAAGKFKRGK

Structure (SMILES)	outcome
N[C@@H](Cc1cnc[nH]1)C(=O)O	inactive
COc1cc2c(cc1O)CC[C@@H]1[C@@H]2CC[C@]2(C)[C@@H](O)CC[C@@H]12	inactive
CCC(NC(C)C)C(O)c1ccc(O)c(O)c1 (configuration not stated)	inactive
O=C1CCC(c2ccc(-n3ccnc3)cc2)=NN1	inactive
CN1C2CCC1CC(OC(=O)c1c[nH]c3ccccc13)C2 (configuration not stated)	inactive
CC(C)C[C@H]1C(=O)N2CCC[C@H]2[C@]2(O)O[C@](NC(=O)[C@@H]3C=C4c5cccc6[nH]c(Br)c(c56)C[C@H]4N(C)C3)(C(C)C)C(=O)N12	inactive
C[C@]12CC[C@@H]3c4ccc(O)cc4CC[C@H]3[C@@H]1CC[C@@H]2O	inactive
COc1cc(NS(C)(=O)=O)ccc1Nc1c2ccccc2nc2ccccc12	inactive
Oc1ccc(O)cc1	inactive
Nc1cc(Cl)c(NC2=NCCN2)c(Cl)c1	inactive
CC(C)COC(=O)OCN1C(=O)CN(CCN2CC(=O)N(COC(=O)OCC(C)C)C(=O)C2)CC1=O	inactive
C[N+]1(CCCCC[N+]2(C)CCCC2)CCCC1	inactive
CC1(C)CCC(NC(=O)[C@@H](N)CCC(=O)O)CC1	inactive
CCCn1c(=O)[nH]c(=O)c2[nH]cnc21	inactive
C[C@@H]1C(=O)NC2=Nc3cccc(Cl)c3CN21	inactive
N[C@H](CO)C(=O)O	inactive
CC(=O)O[C@H]1C[C@@H]2CC[C@@H]3[C@H](CC[C@@]4(C)[C@H]3C[C@H]([N+]3(C)CCCCC3)[C@@H]4OC(C)=O)[C@@]2(C)C[C@@H]1[N+]1(C)CCCCC1	inactive
C1CCc2nnnn2CC1	inactive
O=C(O)c1cc2cc(Cc3cccnc3)ccc2o1	inactive
CCCC1O[C@@H]2C[C@H]3[C@@H]4CCC5=CC(=O)C=C[C@]5(C)[C@H]4[C@@H](O)C[C@]3(C)[C@]2(C(=O)CO)O1 (some centres not stated)	inactive
CC(CCc1ccccc1)NCC(O)c1ccc(O)c(C(N)=O)c1 (configuration not stated)	inactive
CC[C@H](C)C(=O)O[C@H]1CCC=C2C=C[C@H](C)[C@H](CC[C@@H]3C[C@@H](O)CC(=O)O3)[C@H]21	inactive
